Measurements taken from the supplement of paper PMC12024529.

These compounds were tested on HEK293 WT BDD-FVIII-Gluc (assay: secreted FVIII-Gluc luciferase Z-score vs DMSO control; higher = more FVIII-Gluc secretion). Settings: 5 µM.
Description: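 Natural plant-compound library (480 compounds, ST catalogue IDs) screened on HEK293 cells stably expressing WT BDD-FVIII-Gaussia luciferase fusion at 5 µM. Secreted Gluc activity in the medium is given as a Z-score relative to DMSO controls.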
In the case of `O=c1[nH]cnc2c1ncn2C1OC(CO)C(O)C1O` (stereo not drawn), the “secreted FVIII-Gluc luciferase Z-score” value is reported as -0.0892.
For `COC(=O)[C@@H]1C(O)CCC2CN3CCc4c([nH]c5ccccc45)C3CC21` (stereo partly drawn), the “secreted FVIII-Gluc luciferase Z-score” value was 0.187.
`CNC[C@H](O)c1ccc(O)c(O)c1` was tested, and the “secreted FVIII-Gluc luciferase Z-score” value was 0.948.
With `CC1(C)CC[C@]2(C(=O)O)CC[C@]3(C)C(=CC[C@@H]4[C@@]5(C)CC[C@H](O)C(C)(C)[C@@H]5CC[C@]43C)[C@@H]2C1` the “secreted FVIII-Gluc luciferase Z-score” value was 0.157.
In the case of `C=C1CCC2C(C)(CO)C(O)CCC2(C)C1C/C=C1\C(=O)OCC1O` (stereo not drawn), the “secreted FVIII-Gluc luciferase Z-score” value is reported as -1.01.
`Nc1ncnc2c1ncn2C1OC(COP(=O)(O)OP(=O)(O)OP(=O)(O)O)C(O)C1O` (stereo not drawn) was tested, and the “secreted FVIII-Gluc luciferase Z-score” value was 0.477.
In the case of `N[C@H](Cc1c[nH]c2ccccc12)C(=O)O`, the “secreted FVIII-Gluc luciferase Z-score” value is reported as 0.298.
In the case of `Cc1ccc(C(=O)[C@@H]2[C@H]3C4COC(O4)C(=O)[C@@H]3[C@H]3C=Cc4ccccc4N32)cc1` (stereo partly drawn), the “secreted FVIII-Gluc luciferase Z-score” value is reported as -0.368.
For `O=c1cc(-c2ccccc2O)oc2c(O)c(O)ccc12`, the “secreted FVIII-Gluc luciferase Z-score” value was 0.356.
With `CC1(C)S[C@@H]2[C@H](NC(=O)C(N)c3ccccc3)C(=O)N2[C@H]1C(=O)O` (stereo partly drawn) the “secreted FVIII-Gluc luciferase Z-score” value was -0.57.
In the case of `COc1ccc(CCN(C)CCCC(C#N)(c2ccc(OC)c(OC)c2)C(C)C)cc1OC` (stereo not drawn), the “secreted FVIII-Gluc luciferase Z-score” value is reported as 0.188.
For `OC[C@H]1O[C@@H](O[C@@H]2[C@@H](CO)O[C@](O)(CO)[C@H]2O)[C@H](O)[C@@H](O)[C@H]1O`, the “secreted FVIII-Gluc luciferase Z-score” value was 0.26.
In the case of `Cn1c(=O)c2c(ncn2C)n(C)c1=O`, the “secreted FVIII-Gluc luciferase Z-score” value is reported as -0.0716.
With `O=c1c2ccccc2oc2cc(O)c(C3COCC(CO)C(O)C(O)C3O)c(O)c12` (stereo not drawn) the “secreted FVIII-Gluc luciferase Z-score” value was 0.341.
In the case of `CCC(=O)OCC(=O)[C@@]1(OC(=O)CC)[C@@H](C)C[C@H]2[C@@H]3CCC4=CC(=O)C=C[C@]4(C)[C@@]3(F)[C@@H](O)C[C@@]21C`, the “secreted FVIII-Gluc luciferase Z-score” value is reported as 3.76.
In the case of `Cc1cc2ccc(=O)oc2cc1OC[C@@H](O)C(C)(C)O`, the “secreted FVIII-Gluc luciferase Z-score” value is reported as -0.00524.
For `O=c1cc(-c2cccc(O)c2)oc2cccc(O)c12`, the “secreted FVIII-Gluc luciferase Z-score” value was 0.424.
In the case of `CN1CCc2cc3c(cc2C(=O)Cc2ccc4c(c2C1)OCO4)OCO3`, the “secreted FVIII-Gluc luciferase Z-score” value is reported as -0.0429.
`CO[C@H]1/C=C/O[C@@]2(C)Oc3c(C)c(O)c4c(O)c(cc(O)c4c3C2=O)NC(=O)/C(C)=C\C=C\[C@H](C)[C@H](O)[C@@H](C)[C@@H](O)[C@@H](C)[C@H](OC(C)=O)[C@@H]1C` was tested, and the “secreted FVIII-Gluc luciferase Z-score” value was -0.224.
`COc1cc2ccc(=O)oc2c(O)c1O` was tested, and the “secreted FVIII-Gluc luciferase Z-score” value was 0.185.
With `Nc1ccccc1C(=O)CC(N)C(=O)O` (stereo not drawn) the “secreted FVIII-Gluc luciferase Z-score” value was -1.11.
For `COc1cc2oc(-c3ccccc3)cc(=O)c2cc1OC`, the “secreted FVIII-Gluc luciferase Z-score” value was 0.82.
With `COC1OC2COC(c3ccccc3)OC2C(O)C1O` (stereo not drawn) the “secreted FVIII-Gluc luciferase Z-score” value was -1.04.
In the case of `COc1ccc(C2CC(=O)c3c(O)cc(OC4OC(COC5OC(C)C(O)C(O)C5O)C(O)C(O)C4O)cc3O2)cc1O` (stereo not drawn), the “secreted FVIII-Gluc luciferase Z-score” value is reported as 0.438.
In the case of `COc1cc2c(cc1OC)C(=O)Cc1ccc3c(c1CN(C)CC2)OCO3`, the “secreted FVIII-Gluc luciferase Z-score” value is reported as 0.000104.
In the case of `O=c1cc(-c2ccc(O)c(O)c2)oc2cccc(O)c12`, the “secreted FVIII-Gluc luciferase Z-score” value is reported as -0.512.
For `COc1c2ccoc2cc2oc(=O)ccc12`, the “secreted FVIII-Gluc luciferase Z-score” value was 0.335.
In the case of `COc1ccc(-c2coc3ccc(OC4OC(COC(C)=O)C(OC(C)=O)C(OC(C)=O)C4OC(C)=O)c(OC(C)=O)c3c2=O)cc1` (stereo not drawn), the “secreted FVIII-Gluc luciferase Z-score” value is reported as -0.543.
For `O=c1ccn([C@H]2C[C@H](O)[C@@H](CO)O2)c(=O)[nH]1`, the “secreted FVIII-Gluc luciferase Z-score” value was 0.515.
With `Cc1ccc(CC(Cc2nc3ccccc3[nH]2)c2nc3ccccc3[nH]2)cc1` (stereo not drawn) the “secreted FVIII-Gluc luciferase Z-score” value was 0.284.
`CC[C@H](CC[C@@H](C)[C@H]1CC[C@H]2[C@@H]3CC=C4C[C@@H](O)CC[C@]4(C)[C@H]3CC[C@]12C)C(C)C` was tested, and the “secreted FVIII-Gluc luciferase Z-score” value was -0.318.
`NC(Cc1cnc[nH]1)C(=O)O` (stereo not drawn) was tested, and the “secreted FVIII-Gluc luciferase Z-score” value was 0.443.
For `CO[C@H]1/C=C/O[C@@]2(C)Oc3c(C)c(O)c4c(O)c(c(C=O)c(O)c4c3C2=O)NC(=O)/C(C)=C\C=C\[C@H](C)[C@H](O)[C@@H](C)[C@@H](O)[C@@H](C)[C@H](OC(C)=O)[C@@H]1C`, the “secreted FVIII-Gluc luciferase Z-score” value was 1.13.
`C=CC(C)(O)CCC=C(C)C` (stereo not drawn) was tested, and the “secreted FVIII-Gluc luciferase Z-score” value was -0.395.
In the case of `O=C1C[C@@H](c2ccccc2)Oc2cc(O)cc(O)c21`, the “secreted FVIII-Gluc luciferase Z-score” value is reported as 0.733.
In the case of `O=c1c(-c2ccc(O[C@@H]3O[C@H](CO)[C@@H](O)[C@H](O)[C@H]3O)cc2)coc2cc(O)cc(O)c12`, the “secreted FVIII-Gluc luciferase Z-score” value is reported as 0.683.
With `O=C1C[C@H](c2ccccc2)Oc2cc(O)cc(O)c21` the “secreted FVIII-Gluc luciferase Z-score” value was 0.533.
For `C[C@H]1[C@H](C)CC[C@]2(C(=O)O)CC[C@]3(C)C(=CC[C@@H]4[C@@]5(C)CC[C@H](O)C(C)(C)[C@@H]5CC[C@]43C)[C@H]12`, the “secreted FVIII-Gluc luciferase Z-score” value was 0.136.
